Assay results: PubChem BioAssay (NCATS)
Results filed as inconclusive are left out. Values without a mark were called inactive. Active and inactive are the calls of the source. Calls come from the whole dose curve; as a rule, active = well fitted inhibition curve with a large enough effect; inconclusive = small, poorly fitted or top-dose-only effect; inactive = flat fitted curve, though single readings scatter.

Tested on: HEK293
Experiment: Cytotoxic Profiling of Annotated Libraries Using Quantitative High-Throughput Screening (AID 1296008); note: nearly all actives have a fitted effect of over 60% in size
Settings: Five cell lines viability, CellTiter-Glo ATP luminescence, 48-72 h; max response: stronger effect = lower value
In short: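 Cytotoxicity was measured as CellTiter-Glo ATP luminescence, read after 10 min at room temperature. Compound treatment of the cells lasted 48 or 72 hr at 37 degrees Celsius in a qHTS format.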
% is set by controls: 0 for no effect and ±100 for the full control effect; potency is the fitted concentration of half-maximal effect.

| Structure (SMILES) | max response | Potency |
| --- | --- | --- |
| CCC(C)/C=C(C)/C=C/c1cc2c(cn1)C(=O)C(C)(OC(C)=O)C(O)=C2Cl (stereo unspecified) | -0.415% |  |
| CC1=C2C(O)C(=O)OC(c3ccoc3)C2(C)CCC1O (stereo unspecified) | -2.84% |  |
| CC(C)c1nc(-c2ccc(NC(=O)Nc3cccc(C(F)(F)F)c3)c3ccccc23)c2c(N)nccn12 |  | 6510 nM (active) |
| COc1ccc(-c2cnc3ccc(NCc4ccc(S(N)(=O)=O)cc4)nn23)cc1OC | -0.271% |  |
| COc1ncc(Nc2ncc([C@H](C)N3CCN(S(C)(=O)=O)CC3)cc2-c2nc(C)nc(N)n2)cc1F |  | 517 nM (active) |
| CO[C@H]1C[C@@H]2CC[C@@H](C)[C@@](O)(O2)C(=O)C(=O)N2CCCC[C@H]2C(=O)O[C@H]([C@H](C)C[C@@H]2CC[C@H](n3cnnn3)[C@H](OC)C2)CC(=O)[C@H](C)/C=C(\C)[C@@H](O)[C@@H](OC)C(=O)[C@H](C)C[C@H](C)/C=C/C=C/C=C/1C |  | 25.2 nM (active) |
| CC(C)c1cc(C(=O)N2CC[C@H](NC(=O)C3CC3)C2)n[nH]1 | -6.43% |  |
| Cc1cccc(C)c1-n1c(=O)c2cnc(Nc3ccc(N4CCN(C)CC4)cc3)nc2n2c3ccccc3nc12 |  | 517 nM (active) |
| CCN1CCN(Cc2ccc(NC(=O)c3ccc(C)c(/C=C/c4cnc5[nH]ccc5c4OC)c3)cc2C(F)(F)F)CC1 |  | 1460 nM (active) |
| C=C(C(=O)O)C1CCC2(C)CCCC(C)(O)C2C1 (stereo unspecified) | -4.4% |  |
| C[C@@H]1C(=O)O[C@H](C)[C@H]1CC(=O)[C@](C)(O)[C@H]1CC[C@@]2(O)C3=CC(=O)[C@@H]4C[C@@H](O)[C@@H](O)C[C@]4(C)C3CC[C@]12C (stereo partly specified) | -19.4% |  |
